# In PubChem BioAssay (Tox21):
# Where “and” joins values, the source holds several entries; their conditions need not be identical. Identical values can stand only once. Inconclusive results are not listed. Where a call stands in place of a potency, no number is given. Calls of active or inactive are those of the source. Unless noted, the call rests on the fitted dose curve; in most records, active means well fitted curve in the direction sought with a large enough effect in the repeat runs; inconclusive means weak or mixed curves; inactive means no such curve, though single readings can be large; an effect the other way counts as inactive or inconclusive. Residues, ends and D or L forms follow the SMILES beside them.
# What was measured:
# [1] = qHTS assay to identify small molecule agonists of the androgen receptor (AR) signaling pathway in the presence of an antagonist - cell viability counter screen (AID 1259379); further: nearly all actives have a fitted effect of over 25% in size; further: potency means the concentration at half of the fitted maximal effect
# How it was run: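 Cytotoxicity is assessed by CellTiter-Fluor in MDA-kb2 cells carrying an MMTV-driven luciferase reporter. Cells receive 3.0uM nilutamide plus compounds at 15 concentrations and incubate 16 hr at 37C without CO2 before fluorescence reading.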
# [2] = qHTS assay to identify small molecule agonists of the estrogen receptor beta (ER-beta) signaling pathway - cell viability counter screen (AID 1259380); further: nearly all actives have a fitted effect of over 30% in size
# How it was run: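 Cytotoxicity is measured in parallel with the reporter screen: after 16 hr compound exposure at 37C and a 2 hr LiveBLAzer step, CellTiter-Glo is added to the same ER-beta-UAS-bla HEK293T wells and luminescence read after 30 min.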
# [3] = qHTS assay to identify small molecule antagonists of the estrogen receptor beta (ER-beta) signaling pathway - cell viability counter screen (AID 1259382); further: series mostly up to about 92 µM; nearly all actives have a fitted effect of over 55% in size
# How it was run: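 Cytotoxicity counter screen multiplexed with the beta-lactamase antagonist assay: GripTite HEK293T ER-beta-bla cells were treated 16 hr with test chemicals in the presence of 1nM 17-beta-estradiol, and viability was measured by CellTiter-Glo.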
# [4] = target: Estrogen receptor (Homo sapiens) (UniProt P03372); assay: qHTS assay to identify small molecule agonists of the estrogen receptor alpha (ER-alpha) signaling pathway in the presence of an antagonist (AID 1259383; calls by dose curve; further: top concentration of the series differs between compounds; nearly all actives have a fitted effect of over 15% in size)
# How it was run: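 Agonist-mode confirmation in the presence of the ER antagonist ICI-182,780 at 10.0nM final. Breast-derived VM7Luc4E2 reporter cells were exposed to compounds for 22hr, and ERE-driven luciferase was quantified by luminescence.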
# [5] = qHTS assay to identify small molecule agonists of the estrogen receptor alpha (ER-alpha) signaling pathway in the presence of an antagonist - cell viability counter screen (AID 1259386);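 further: cells exposed to compounds for 22 h at 37 °C before the viability read; nearly all actives have a fitted effect of over 30% in size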; further: potency means the concentration at half of the fitted maximal effect
# How it was run: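 Cytotoxicity was measured in parallel with the ERE-luciferase agonist screen, in the same wells. The cells were VM7Luc4E2, which endogenously express ER-alpha, and treatment was with compounds plus 10.0nM ICI-182,780 for 22hr.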
# [6] = qHTS assay to identify small molecule antagonists of the progesterone receptor (PR) signaling pathway - cell viability counter screen (AID 1346798); further: series mostly up to about 92 µM; nearly all actives have a fitted effect of over 50% in size
# How it was run: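 Counter screen for cytotoxicity: viability of PR-UAS-bla HEK293T cells was measured with CellTiter-Glo luminescence following 16 hr compound exposure in the presence of R5020.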
# [7] = qHTS assay to identify small molecule agonists of the progesterone receptor (PR) signaling pathway - cell viability counter screen (AID 1346799; calls by dose curve; further: nearly all actives have a fitted effect of over 45% in size)
# How it was run: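 Cells (PR-UAS-bla HEK293T) are plated at 3,000/well in 2% charcoal-stripped FBS medium, rested 6 hr, dosed and incubated 16 hr at 37C. CellTiter-Glo is then added and luminescence measured after 30 min at room temperature.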
# [8] = qHTS assay to identify small molecule antagonists of the TGF-beta/Smad signaling pathway - cell viability counter screen (AID 1346824); further: nearly all actives have a fitted effect of over 50% in size
# How it was run: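 SBE-bla HEK 293T cells were plated overnight at 37 C, then given compounds in DMSO plus TGF-beta1 (added as 0.25 ng/mL solution) for 5 hr. After the bla read, CellTiter-Glo was added to the same wells and luminescence read after 30 min at room temperature.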
# [9] = qHTS assay to identify small molecule agonists of the TGF-beta/Smad signaling pathway - cell viability counter screen (AID 1346829); further: top concentration of the series differs between compounds; nearly all actives have a fitted effect of over 45% in size
# How it was run: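 CellTiter-Glo luminescence readout; SBE-bla HEK 293T cells, overnight plating, compound 5 hr at 37 C/5% CO2, then bla substrate 2 hr RT, then CellTiter-Glo 30 min RT.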
# [10] = qHTS assay to identify small molecule agonists of the TGF-beta/Smad signaling pathway (AID 1346859; active means well fitted activation curve with a large enough effect in the signal ratio in the repeat runs, not every such curve was filed as active; the % refers to the signal ratio; further: series mostly up to about 77 µM)
# How it was run: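 Reporter line: HEK 293T with stably integrated SBE-controlled beta-lactamase. Compound exposure lasts 5 hr at 37 C and 5% CO2; substrate loading follows for 2 hr at room temperature, with emission read at 460 and 530 nm.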
# [11] = Human pregnane X receptor (PXR) small molecule agonists, qHTS cell viability counter screen (AID 1346977); further: nearly all actives have a fitted effect of over 50% in size; further: potency means the concentration at half of the fitted maximal effect
# How it was run: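 Cytotoxicity counter screen run in the same wells as the PXR luciferase assay, using PXR-Luc HepG2 cells in charcoal-stripped serum medium. Viability: CellTiter-Fluor fluorescence after 24hr compound treatment.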
# [12] = Caspase-3/7 induction in HepG2 cells by small molecules, qHTS assay (AID 1346978); further: nearly all actives have a fitted effect of over 15% in size
# How it was run: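 Wild-type HepG2 cells (2,000/well) were settled 5 h at 37 C, 5% CO2, then exposed to compounds in DMSO for 17 h. Caspase-3/7 activity was read by luminescence 30 min after adding Caspase-Glo 3/7 reagent at room temperature.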
# [13] = qHTS assay to identify small molecule agonists or antagonists of the thyroid stimulating hormone receptor (TSHR) signaling pathway - wild type cell line counter screen (AID 1259384; calls by dose curve)
# How it was run: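 Wild-type HEK293 cells were plated 18 h at 37 C/5% CO2, pin-dosed with compound plus Ro20-1724 medium, held 30 min at room temperature, then given cAMP-d2 and anti-cAMP-cryptate; fluorescence was read after 1 h. Fifteen concentrations, triplicate.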
# [14] = target: Thyrotropin receptor (Homo sapiens) (UniProt P16473); assay: qHTS assay to identify small molecule antagonists of the thyroid stimulating hormone receptor (TSHR) signaling pathway (AID 1259385; calls by dose curve; further: nearly all actives have a fitted effect of over 20% in size)
# How it was run: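 TSHR-HEK293 cells were plated and held 18 h at 37C/5% CO2, then given compound plus Ro20-1724 and stimulated with TSH at 1.5 ng/mL final. After 30 min at room temperature, cAMP was detected with cAMP-d2/anti-cAMP-cryptate (1 h) by fluorescence.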
# [15] = target: Progesterone receptor (Homo sapiens) (UniProt P06401); assay: qHTS assay to identify small molecule agonists of the progesterone receptor (PR) signaling pathway (AID 1346784; calls by dose curve; further: nearly all actives have a fitted effect of over 30% in size)
# How it was run: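 Cells (PR-UAS-bla HEK 293T, GripTite) were plated in assay medium containing 2% charcoal-stripped FBS and incubated 6 hr. Test compounds in DMSO were added for 16 hr at 37C. FRET substrate was then loaded for 2 hr at room temperature before fluorescence reading.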
# [16] = target: Progesterone receptor (Homo sapiens) (UniProt P06401); assay: qHTS assay to identify small molecule antagonists of the progesterone receptor (PR) signaling pathway (AID 1346795; active means well fitted inhibition curve with a large enough effect in the signal ratio in the repeat runs, not every such curve was filed as active; the % refers to the signal ratio)
# How it was run: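 Antagonist mode: compounds tested against 1 nM (final) promegestone stimulation in HEK293T cells expressing PR-UAS-bla reporter, 16 hr at 37C, 5% CO2; beta-lactamase activity detected via B/G FRET substrate after 2 hr at room temperature.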
# [17] = target: Thyrotropin-releasing hormone receptor (Homo sapiens) (UniProt P34981); assay: qHTS assay to identify small molecule agonists of the thyrotropin-releasing hormone receptor (TRHR) signaling pathway (AID 1346891; calls by dose curve;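 further: HEK293 cells expressing TRHR with calcium dye readout; series mostly up to about 58 µM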)
# How it was run: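 Cells: TRHR-Hek293, seeded and incubated 18 h. Dye loading: 2 h at 37 °C. Compound added from DMSO stock by pin tool. Read-out: kinetic calcium fluorescence over 3 min.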
# [18] = target: Thyrotropin-releasing hormone receptor (Homo sapiens) (UniProt P34981); assay: qHTS assay to identify small molecule antagonists of the thyrotropin-releasing hormone receptor (TRHR) signaling pathway (AID 1346877; active means well fitted inhibition curve with a large enough effect in the repeat runs, not every such curve was filed as active; further: series mostly up to about 51 µM)
# How it was run: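 Antagonism is measured as suppression of the calcium response to 1 nM TRH in TRHR-HEK293 cells that have been dye-loaded for 2 h at 37 °C after overnight plating. Each compound is tested at 15 concentrations in triplicate.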
# [19] = target: Estrogen receptor beta (Homo sapiens) (UniProt Q92731); assay: qHTS assay to identify small molecule antagonists of the estrogen receptor beta (ER-beta) signaling pathway (AID 1259378; active means well fitted inhibition curve with a large enough effect in the signal ratio in the repeat runs, not every such curve was filed as active; the % refers to the signal ratio)
# How it was run: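 ER-beta-UAS-bla HEK293T (GripTite) cells in 2% charcoal-stripped FBS medium were preincubated 6 hr at 37C, dosed with compound, then stimulated with 1 nM E2 (final) for 16 hr; beta-lactamase reporter read by B/G FRET fluorescence after 2 hr substrate loading.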
# Sequence of Thyrotropin receptor (Homo sapiens) (P16473 whole entry, looked up): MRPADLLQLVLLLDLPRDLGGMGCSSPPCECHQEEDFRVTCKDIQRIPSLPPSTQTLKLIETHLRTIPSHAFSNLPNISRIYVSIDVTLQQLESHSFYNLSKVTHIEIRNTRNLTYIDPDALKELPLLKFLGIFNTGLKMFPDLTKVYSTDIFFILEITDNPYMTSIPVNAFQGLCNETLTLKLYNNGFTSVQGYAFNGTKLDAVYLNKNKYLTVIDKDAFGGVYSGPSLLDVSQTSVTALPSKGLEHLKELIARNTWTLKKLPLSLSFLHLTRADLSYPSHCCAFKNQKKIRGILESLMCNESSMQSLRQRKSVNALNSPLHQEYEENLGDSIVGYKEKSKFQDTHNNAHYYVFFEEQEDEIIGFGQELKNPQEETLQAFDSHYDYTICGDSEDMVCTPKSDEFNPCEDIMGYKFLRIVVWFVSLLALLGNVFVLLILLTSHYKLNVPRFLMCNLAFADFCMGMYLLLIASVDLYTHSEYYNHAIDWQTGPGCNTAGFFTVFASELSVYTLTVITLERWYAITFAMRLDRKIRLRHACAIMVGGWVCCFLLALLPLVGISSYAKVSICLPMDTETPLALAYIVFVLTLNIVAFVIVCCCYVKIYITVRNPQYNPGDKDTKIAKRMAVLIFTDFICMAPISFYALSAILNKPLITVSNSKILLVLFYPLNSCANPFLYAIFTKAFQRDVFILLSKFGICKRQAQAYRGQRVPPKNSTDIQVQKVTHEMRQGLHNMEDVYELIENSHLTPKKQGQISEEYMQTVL
# Sequence of Estrogen receptor (Homo sapiens) (P03372 whole entry, looked up): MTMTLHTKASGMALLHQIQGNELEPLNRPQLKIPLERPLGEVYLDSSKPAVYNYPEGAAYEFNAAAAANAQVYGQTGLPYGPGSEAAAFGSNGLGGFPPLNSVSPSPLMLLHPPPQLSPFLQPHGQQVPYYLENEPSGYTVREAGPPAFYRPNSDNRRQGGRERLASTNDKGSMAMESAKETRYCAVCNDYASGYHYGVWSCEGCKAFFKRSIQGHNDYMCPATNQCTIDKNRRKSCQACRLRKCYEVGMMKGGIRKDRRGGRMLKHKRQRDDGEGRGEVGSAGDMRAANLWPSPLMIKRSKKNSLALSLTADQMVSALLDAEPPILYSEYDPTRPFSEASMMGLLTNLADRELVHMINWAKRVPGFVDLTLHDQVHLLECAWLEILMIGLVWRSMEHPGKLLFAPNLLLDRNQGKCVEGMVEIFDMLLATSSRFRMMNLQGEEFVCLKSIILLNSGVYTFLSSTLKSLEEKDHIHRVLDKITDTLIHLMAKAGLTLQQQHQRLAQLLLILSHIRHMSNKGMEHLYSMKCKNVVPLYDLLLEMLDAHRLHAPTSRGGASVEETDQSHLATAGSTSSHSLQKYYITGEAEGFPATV
# Sequence of Progesterone receptor (Homo sapiens) (P06401 whole entry, looked up): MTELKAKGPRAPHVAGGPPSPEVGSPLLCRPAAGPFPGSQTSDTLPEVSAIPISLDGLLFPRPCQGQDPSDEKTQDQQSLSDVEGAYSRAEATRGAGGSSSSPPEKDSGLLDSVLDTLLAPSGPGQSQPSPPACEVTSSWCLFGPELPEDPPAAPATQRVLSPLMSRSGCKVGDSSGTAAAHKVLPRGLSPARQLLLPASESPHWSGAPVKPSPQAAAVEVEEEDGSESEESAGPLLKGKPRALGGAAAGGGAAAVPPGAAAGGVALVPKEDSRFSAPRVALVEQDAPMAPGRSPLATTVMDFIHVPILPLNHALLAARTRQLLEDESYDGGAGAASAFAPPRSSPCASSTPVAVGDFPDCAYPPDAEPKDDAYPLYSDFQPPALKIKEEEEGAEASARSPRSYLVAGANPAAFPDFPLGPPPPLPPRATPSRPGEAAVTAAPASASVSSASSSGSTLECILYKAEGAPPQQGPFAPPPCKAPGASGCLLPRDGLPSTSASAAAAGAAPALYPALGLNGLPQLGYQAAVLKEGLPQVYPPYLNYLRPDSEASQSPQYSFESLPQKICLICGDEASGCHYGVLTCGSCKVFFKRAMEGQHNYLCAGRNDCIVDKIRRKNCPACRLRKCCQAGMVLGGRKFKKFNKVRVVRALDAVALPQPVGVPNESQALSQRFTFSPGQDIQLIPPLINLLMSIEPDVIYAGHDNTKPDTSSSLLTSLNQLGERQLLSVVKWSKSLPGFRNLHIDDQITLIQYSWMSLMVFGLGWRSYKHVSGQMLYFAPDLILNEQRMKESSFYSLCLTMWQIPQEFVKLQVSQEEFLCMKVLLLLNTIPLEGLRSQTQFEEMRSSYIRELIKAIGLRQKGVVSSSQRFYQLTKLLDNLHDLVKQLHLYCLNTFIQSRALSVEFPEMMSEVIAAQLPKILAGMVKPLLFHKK
# Sequence of Thyrotropin-releasing hormone receptor (Homo sapiens) (P34981 whole entry, looked up): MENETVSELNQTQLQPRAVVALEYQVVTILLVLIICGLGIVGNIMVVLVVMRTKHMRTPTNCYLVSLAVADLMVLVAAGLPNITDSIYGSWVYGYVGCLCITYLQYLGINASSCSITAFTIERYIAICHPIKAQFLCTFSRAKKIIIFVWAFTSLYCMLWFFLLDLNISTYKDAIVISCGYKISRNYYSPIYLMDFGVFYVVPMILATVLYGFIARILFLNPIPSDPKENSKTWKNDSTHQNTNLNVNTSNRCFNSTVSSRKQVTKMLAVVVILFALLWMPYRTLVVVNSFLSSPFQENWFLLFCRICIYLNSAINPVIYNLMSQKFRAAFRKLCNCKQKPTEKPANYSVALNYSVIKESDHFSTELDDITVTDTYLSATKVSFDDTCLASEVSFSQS
# Sequence of Estrogen receptor beta (Homo sapiens) (Q92731 whole entry, looked up): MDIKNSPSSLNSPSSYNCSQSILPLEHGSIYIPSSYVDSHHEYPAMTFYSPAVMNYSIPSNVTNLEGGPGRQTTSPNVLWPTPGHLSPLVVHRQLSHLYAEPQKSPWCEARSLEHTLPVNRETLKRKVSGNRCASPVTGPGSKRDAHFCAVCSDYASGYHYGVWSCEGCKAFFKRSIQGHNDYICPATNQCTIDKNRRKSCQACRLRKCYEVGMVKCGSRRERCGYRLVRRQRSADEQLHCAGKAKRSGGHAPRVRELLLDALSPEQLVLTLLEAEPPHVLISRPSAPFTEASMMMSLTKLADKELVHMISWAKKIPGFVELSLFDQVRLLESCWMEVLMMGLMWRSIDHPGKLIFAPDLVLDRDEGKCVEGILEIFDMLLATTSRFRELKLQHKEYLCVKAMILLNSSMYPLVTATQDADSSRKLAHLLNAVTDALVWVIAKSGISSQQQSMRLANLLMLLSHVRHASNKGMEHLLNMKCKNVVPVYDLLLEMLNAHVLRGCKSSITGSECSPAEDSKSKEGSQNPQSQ
Structure (SMILES),Potency [1],Potency [2],Potency [3],Potency [4],Potency [5],Potency [6],Potency [7],outcome [8],Potency [9],outcome [10],Potency [11],Potency [12],outcome [13],outcome [14],Potency [15],outcome [16],outcome [17],outcome [18],Potency [19]
O=C(O)CS,inactive,inactive,inactive,inactive,inactive,inactive,inactive,inactive,inactive,inactive,inactive,inactive,–,–,–,–,–,–,–
Cc1cc(=O)[nH]c(=S)[nH]1,inactive,inactive,inactive,inactive,inactive,inactive,inactive,inactive,inactive,inactive,inactive,inactive,inactive,inactive,inactive,inactive,inactive,–,–
CC(O)CO (stereo unspecified),inactive,inactive,inactive,inactive,inactive,inactive,inactive,inactive,inactive,inactive,inactive,inactive,inactive,inactive,inactive,inactive,–,inactive,–
O=C(O)c1[nH]n(-c2ccc(S(=O)(=O)O)cc2)c(=O)c1N=Nc1ccc(S(=O)(=O)O)cc1,23.7 µM (active) and 54.6 µM (active) and 28.6 µM (active),inactive,inactive,inactive,29.8 µM (active) and 61.3 µM (active) and 25.5 µM (active),inactive,inactive,inactive,inactive,inactive,39.8 µM (active) and 45.4 µM (active),inactive,inactive,inactive,–,–,–,–,–
Nc1ccc(S(=O)(=O)Nc2nccs2)cc1,inactive,inactive,inactive,inactive,inactive,inactive,inactive,inactive,inactive,inactive,inactive,inactive,inactive,inactive,inactive,inactive,–,–,–
OCCc1ccccc1,inactive,inactive,inactive,–,inactive,inactive,inactive,inactive,inactive,inactive,inactive,inactive,inactive,inactive,inactive,inactive,–,inactive,–
CNC[C@H](O)c1cccc(O)c1,inactive,inactive,inactive,–,inactive,inactive,inactive,inactive,inactive,inactive,inactive,inactive,inactive,inactive,inactive,inactive,–,–,inactive
O=C(O)CCCCC(=O)O,inactive,inactive,inactive,inactive,inactive,inactive,inactive,inactive,inactive,inactive,inactive,inactive,inactive,inactive,inactive,inactive,–,–,–
C/C=C/c1ccc(OC)cc1,inactive,inactive,inactive,–,inactive,inactive,inactive,inactive,inactive,inactive,inactive,inactive,inactive,inactive,inactive,inactive,–,–,inactive
CC(=O)OCC(COC(C)=O)OC(C)=O,inactive,inactive,inactive,–,inactive,inactive,inactive,inactive,inactive,inactive,inactive,inactive,inactive,inactive,inactive,inactive,–,–,inactive
CC(O)CN(CCN(CC(C)O)CC(C)O)CC(C)O (stereo unspecified),inactive,inactive,inactive,–,inactive,inactive,inactive,inactive,inactive,inactive,inactive,inactive,inactive,inactive,inactive,inactive,–,–,inactive
Cn1c(=O)c2[nH]cnc2n(C)c1=O,inactive,inactive,inactive,inactive,inactive,inactive,inactive,inactive,inactive,inactive,inactive,inactive,inactive,inactive,inactive,inactive,inactive,inactive,–
CCCC(CCC)C(=O)O,inactive,inactive,inactive,inactive,inactive,inactive,inactive,inactive,inactive,inactive,inactive,inactive,inactive,inactive,inactive,inactive,–,–,–
COC(=O)[C@H](Cc1ccccc1)NC(=O)[C@@H](N)CC(=O)O (H-Asp-Phe-OMe),inactive,inactive,inactive,inactive,inactive,inactive,inactive,inactive,inactive,inactive,inactive,inactive,inactive,inactive,inactive,inactive,–,–,–
CC(O)C(=O)O (stereo unspecified),inactive,inactive,inactive,inactive,inactive,inactive,inactive,inactive,inactive,inactive,inactive,inactive,inactive,inactive,inactive,inactive,–,–,–
O=C(O)CCC(=O)O,inactive,inactive,inactive,inactive,inactive,inactive,inactive,inactive,inactive,inactive,inactive,inactive,inactive,inactive,inactive,inactive,inactive,–,–
O=C(O)c1cc(N=Nc2ccc(S(=O)(=O)Nc3ccccn3)cc2)ccc1O,30.7 µM (active) and 30.6 µM (active),inactive,inactive,–,61.3 µM (active) and 30.6 µM (active) and 29.8 µM (active),inactive,inactive,inactive,inactive,inactive,39.8 µM (active),inactive,inactive,inactive,inactive,inactive,–,–,inactive
